In the library only some 7.2% were active in any assay of this set; here they are far more common.
HEK293 cAMP cs: raises cAMP in parental HEK293 cells, TSHR agonist counter-screen. actives 2.5% (n = 73,000). AID 938. Potency, µM (top dose mostly 57.1 µM), hits mostly activators. parental HEK293 CNG cAMP sensor, membrane potential fluorescence; note: nearly all actives have a fitted effect of over 55% in size
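Parental HEK 293 cells stably expressing a cAMP-gated CNG channel were loaded with membrane potential dye containing 100 uM RO 20-1724 for 60 min. Compound added for 30 min; depolarization read as fluorescence intensity at 590 nm.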
TSHR ag: TSH receptor (human) agonism; actives 0.48% (n = 73,000); HEK293-CNG-TSHR cells (CNG channel as cAMP sensor), membrane potential dye, cAMP; P16473; Potency, µM (highest dose often 57.1 µM), usual class: activators; active = well fitted activation curve with a large enough effect in the main read-out, with a control signal flat, not every such curve was filed as active; inconclusive = small, poorly fitted or top-dose-only effect, or a change in a side signal; inactive = no such curve, though single readings can be large or run the other way; reference of the percent scale not stated here;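 note: the control signal comes from parental cells without the receptor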
Target sequence (P16473 whole entry, looked up): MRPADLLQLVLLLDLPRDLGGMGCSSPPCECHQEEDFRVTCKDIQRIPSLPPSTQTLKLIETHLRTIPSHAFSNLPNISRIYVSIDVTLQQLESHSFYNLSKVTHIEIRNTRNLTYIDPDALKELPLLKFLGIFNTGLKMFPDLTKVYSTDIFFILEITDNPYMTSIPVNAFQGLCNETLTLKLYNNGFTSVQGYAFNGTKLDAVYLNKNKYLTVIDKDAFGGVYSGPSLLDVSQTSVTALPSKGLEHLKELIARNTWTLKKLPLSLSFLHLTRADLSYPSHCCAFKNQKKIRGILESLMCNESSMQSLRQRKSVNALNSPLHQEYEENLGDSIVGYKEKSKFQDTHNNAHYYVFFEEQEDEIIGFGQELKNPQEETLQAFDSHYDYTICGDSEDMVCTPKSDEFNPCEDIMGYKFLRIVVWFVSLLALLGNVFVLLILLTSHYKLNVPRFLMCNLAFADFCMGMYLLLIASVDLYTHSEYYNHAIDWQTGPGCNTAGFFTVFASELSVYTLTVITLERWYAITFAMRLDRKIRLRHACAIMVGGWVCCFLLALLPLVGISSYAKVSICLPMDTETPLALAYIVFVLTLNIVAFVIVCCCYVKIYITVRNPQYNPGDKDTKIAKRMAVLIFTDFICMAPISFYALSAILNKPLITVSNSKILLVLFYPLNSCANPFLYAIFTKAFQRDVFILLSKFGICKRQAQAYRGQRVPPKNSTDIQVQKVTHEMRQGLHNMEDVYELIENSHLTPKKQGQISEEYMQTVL
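HEK 293 cells stably expressing TSHR and a cAMP-gated CNG channel; parental CNG-only cells as counterscreen. Cells preloaded 60 min with membrane potential dye plus 100 uM RO 20-1724, then compound 30 min; fluorescence read at 590 nm.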
Bst PK mod: pyruvate kinase (B. stearothermophilus) modulation; purified pyruvate kinase, luminescence ATP production; ribose 5-phosphate activator present at AC10; Potency, µM; actives 1.2% (n = 51,000); in the data active = potency below about 11 µM; inconclusive = mostly about 12 µM to 25 µM;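 the screen sought inhibitors and activators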
Tau filament bind: tau filament binding; recombinant tau filaments, thioflavin S fluorescence, 15 h; filaments grown with octadecylsulfate alongside compound; actives 2% (n = 71,000); Potency, µM (titrated, usually from 57.1 µM);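 note: actives lower thioflavin S fluorescence by blocking filaments or displacing dye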
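Tau 2 uM in ThS buffer dispensed; compound added; 60 uM ODS added (finals 1 uM tau, 30 uM ODS); 15 h 37 C; fluor ex450/em510.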
FLuc inh: blocks Photinus pyralis firefly luciferase activity. P08659. purified firefly luciferase, luminescence, 8 min. Potency, µM (doses to about 57.1 µM), actives largely listed as inhibitors. actives 2.2% (n = 72,000). AID 411; note: nearly all actives have a fitted effect of over 40% in size
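Luminescence read-out after 8 min at room temperature; enzyme reaction used luciferin plus 10 uM ATP (linear range) in imidazole buffer pH 7.2 with KCl, MgCl2, Tween 20 and BSA. Each sample was run as a titration.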
ERK AVP block: inhibitors of vasopressin-stimulated ERK signaling pathway; actives 0.99% (n = 72,000); AID 995; HEK293-V1b, vasopressin-stimulated pERK AlphaScreen; Potency, µM (series often up to 57.5 µM), hits mostly inhibitors; note: nearly all actives have a fitted effect of over 55% in size
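Overnight-seeded V1b-HEK293 cells in 1% FBS got compound, then vasopressin (25 nM final, 5 min, 37C), then lysis buffer. AlphaScreen detection of phospho-ERK; activity normalized to basal and full-stimulation controls.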
Hits are given with their value; - = inactive; ? = inconclusive; . = no result given; [ ] = remark or other dose. Unless noted, calls come from the whole dose curve; as a rule, active = well fitted curve in the direction sought with a large enough effect; inconclusive = small, poorly fitted or top-dose-only effect, or another doubt; inactive = no such curve, though single readings can be large; an effect the other way counts as inactive or inconclusive.

SMILES | HEK293 cAMP cs | TSHR ag | Bst PK mod | Tau filament bind | FLuc inh | ERK AVP block
COCCn1c(=O)c(CCc2ccccc2)nc2cnc(Oc3ccc(OC)cc3)nc21 | ? | ? | . | - | -[11.4 µM] | -
Cc1nc2cnc(OCc3ccccc3)nc2n(CCc2ccccc2)c1=O | 10µM | ? | . | - | -[11.4 µM] | -
O=c1c(CCc2ccccc2)nc2cnc(N3CCOCC3)nc2n1C[C@H]1CCCO1 | - | - | . | - | -[11.4 µM] | -
CCCSc1oc(-c2ccco2)nc1S(=O)(=O)c1ccccc1 | 25µM | ? | - | - | - | -
N#Cc1cccc(-c2ccc3ncnc(NCc4cccnc4)c3c2)c1 | - | - | . | - | -[2.29 µM] | -
CC(C)n1c(C(=O)OCC(=O)NCc2ccc3c(c2)OCO3)cc2occc21 | 16µM | ? | - | - | - | -
CCc1nnc(NC(=O)CSc2nnc(-c3ccoc3C)n2-c2cccc(C)c2)s1 | ? | ? | - | - | - | -
CC(=O)c1ccc2c3c(ccc(O)c13)CC2 | -[11.4 µM] | -[11.4 µM] | . | 4µM | - | 32µM
OCC(O)CN1CCN(c2ccccc2)CC1 (stereo not given) | . | . | - | . | - | -
COCC(C)Nc1ncnc2c1cnn2-c1ccc(Cl)cc1 (stereo not given) | . | . | 11 | . | 7.9µM | .
O=C(/C=C\c1ccc(O)c(O)c1)OCCc1ccccc1 | ? | ? | . | - | - | ?
Cc1nn(-c2nc3ccccc3[nH]2)c(N)c1-c1ccccc1 | - | - | 2.9 | - | 7.9µM | -
O=C(Nc1cnccn1)c1cccc(C(F)(F)F)c1 | 20µM | ? | - | - | ? | -
CN(Cc1ccco1)c1ncnc2ccc(-c3ccccc3Cl)cc12 | ? | ? | . | - | -[2.29 µM] | ?
Nc1ccc2oc(CCc3ccccc3)nc2c1 | - | - | . | - | - | -
CC1(C)CC[C@]2(C(=O)O)CC[C@]3(C)C(=CCC4[C@@]5(C)CC[C@H](O)C(C)(C)[C@@H]5CC[C@]43C)C2C1 (stereo not given in full) | . | . | . | . | . | -
O=S(=O)(c1ccccc1)N1CCC2(CCCN(c3ccccn3)C2)CC1 | ? | ? | . | - | -[11.4 µM] | -
O=C(Nc1ccc2c(c1)OCO2)c1ccc(Br)s1 | - | - | ? | - | 13µM | ?
O=C1SC(SCc2ccccc2)=N/C1=C\c1ccco1 | ? | ? | - | ? | - | -
Cc1nc(C)c(C(=O)Nc2nc3c(C)cccc3s2)o1 | - | - | - | 32µM | - | -
COc1ncc2nc(-c3cc(F)cc(F)c3)c(=O)n(C[C@H]3CCCO3)c2n1 | ? | ? | . | ? | -[11.4 µM] | -
Cc1onc(-c2ccccc2Cl)c1C(=O)Nc1cccc2cccnc12 | ? | ? | . | - | - | -
O=c1c2c3nc4ccccc4nc3n(Cc3ccccc3)c2ncn1Cc1ccco1 | - | - | - | 10µM | - | -
CCOC(=O)c1ccc(NC(=O)c2ccc3c(c2)OCO3)cc1 | ? | ? | - | - | - | -
FC(F)(F)c1cc(-c2ccco2)nc(-n2cnc3ccccc32)n1 | ? | ? | - | - | - | -
SMILES | HEK293 cAMP cs | TSHR ag | Bst PK mod | Tau filament bind | FLuc inh | ERK AVP block
CC(=O)Nc1ccc(S(=O)(=O)N2CCN(C(=O)N3CCOCC3)CC2)cc1 | - | - | 3.2 | - | - | -
CCC(C)c1ccc(NC(=O)c2cccnc2)cc1 (stereo not given) | -[11.4 µM] | -[11.4 µM] | . | -[11.4 µM] | 25.1µM | -
Cc1o[nH]c(=O)c1CC[C@H](N)C(=O)O | - | - | . | ? | - | -
CCOC(=O)C1CCN(C(C(=O)Nc2ccc3c(c2)OCCO3)c2ccccc2)CC1 (stereo not given) | 13µM | ? | - | - | - | -
CCN1CCN(c2c(Cl)cccc2NC(=O)c2ccco2)CC1 | - | - | - | - | - | -
Cc1ccc2oc3c(c(=O)c2c1)C(c1cccc(Cl)c1)N(CCCN1CCOCC1)C3=O (stereo not given) | - | - | . | 12.6µM | - | .
CC(Cc1ccccc1)C(=O)NCCc1c[nH]c2ccccc12 (stereo not given) | 12.6µM | ? | . | - | . | ?
CN(C)C=Nc1ncc2c3ccccc3n(Cc3ccccc3)c2c1C#N | 31.6µM | ? | - | - | - | -
CC(C)n1cc(/C=C(\C#N)S(=O)(=O)c2ccccc2)c2ccccc21 | - | - | - | 7.94µM | - | -
O=C(Nc1ccc(CN2CCCCC2)cc1)c1ccc(Br)o1 | - | - | - | - | 12.6µM | -
CC(C)c1ccc2oc(-c3cc(N)ccc3O)nc2c1 | -[11.4 µM] | -[11.4 µM] | . | 3.2µM | 0.5µM | -
C/C(=C\C(=O)c1ccc(F)cc1)Nc1ccc(N2CCOCC2)cc1 | - | - | - | 6.3µM | - | ?
CCn1c(SCC(=O)N2CCCC2)nnc1-c1ccc(S(=O)(=O)N2CCCCCC2)cc1 | - | - | - | - | - | -
Cc1cnc(CNc2ncncc2-c2ccccc2C#N)cn1 | - | - | . | - | -[2.29 µM] | -

Assay outcomes deposited in PubChem BioAssay by National Center for Advancing Translational Sciences (NCATS).
